# According to PubChem BioAssay (NCI):
# The panel holds about 83,000 compounds, 20% with a hit somewhere; the sample as a whole holds those more often.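 In brief: 96-well plates, 48 h treatment, single concentration, percent growth endpoint.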 A number with no mark means an inactive call. Active and inactive are the calls of the source. Rule for the calls: active = growth percent below 10; inactive = the rest.
# Legend:
# Assay in all cases: NCI-60 one-dose screen, 48 h (100 = growth as untreated, 0 = no growth, -100 = all killed)
# Conditions in all cases: 10 µM unless noted
# DU-145 prostate = tested on: DU-145 prostate
# K-562 leukemia = tested on: K-562 leukemia
# MALME-3M melanoma = tested on: MALME-3M melanoma
# MDA-MB-231 breast = tested on: MDA-MB-231 breast
# RXF 393 renal = tested on: RXF 393 renal
# SF-268 CNS = tested on: SF-268 CNS
# SF-295 CNS = tested on: SF-295 CNS
# SF-539 CNS = tested on: SF-539 CNS
# UACC-257 melanoma = tested on: UACC-257 melanoma
# M14 melanoma = tested on: M14 melanoma
# HCT-15 colon = tested on: HCT-15 colon
# HT29 colon = tested on: HT29 colon
# SNB-75 CNS = tested on: SNB-75 CNS
# SNB-19 CNS = tested on: SNB-19 CNS
# U251 CNS = tested on: U251 CNS
# PC-3 prostate = tested on: PC-3 prostate
# SK-MEL-5 melanoma = tested on: SK-MEL-5 melanoma
# UACC-62 melanoma = tested on: UACC-62 melanoma
# LOX IMVI melanoma = tested on: LOX IMVI melanoma
# SK-MEL-28 melanoma = tested on: SK-MEL-28 melanoma
SMILES,growth (DU-145 prostate),growth (K-562 leukemia),growth (MALME-3M melanoma),growth (MDA-MB-231 breast),growth (RXF 393 renal),growth (SF-268 CNS),growth (SF-295 CNS),growth (SF-539 CNS),growth (UACC-257 melanoma),growth (M14 melanoma),growth (HCT-15 colon),growth (HT29 colon),growth (SNB-75 CNS),growth (SNB-19 CNS),growth (U251 CNS),growth (PC-3 prostate),growth (SK-MEL-5 melanoma),growth (UACC-62 melanoma),growth (LOX IMVI melanoma),growth (SK-MEL-28 melanoma)
Cc1ccc(Cc2cnc(NC(=O)c3ccc4noc(-c5ccccc5)c4c3)s2)cc1,102%,91.2%,106%,94.8%,-4.67% (active),98.9%,95.9%,94.7%,99.3%,93.4%,88.6%,65.3%,94.1%,92.2%,96.3%,75.2%,94.9%,77%,93.1%,99%
COc1cccc(-c2nn(-c3ccccc3)cc2-c2ccnc(NCCNC(=O)c3ccccc3)c2)c1,74.5%,38.2%,95.7%,55.3%,79.9%,78.3%,62.1%,96.9%,49.7%,55.3%,50.5%,15.9%,71.1%,72.3%,47.9%,37.7%,34.5%,57.2%,68.7%,88.3%
C=C(C)[C@@H]1CC[C@]2(C)[C@H](CC=C3[C@@H]4CC(C)(C)CC[C@]4(C(N)=O)CC[C@]32C)[C@@]1(C)CCC#N,42.1%,15.9%,10.4%,38.6%,2.74% (active),45.6%,38.5%,35.7%,17.5%,44.7%,14.8%,39.3%,29.3%,47.7%,30.6%,-0.165% (active),-2.59% (active),15.7%,36.9%,45.8%
C[n+]1cc2c3c(ccc2c2ccc4cc5c(cc4c21)OCO5)OCO3,-94.4% (active),-5.22% (active),-76.9% (active),-76.2% (active),-77.1% (active),-93.1% (active),-63.1% (active),-71.8% (active),-87.6% (active),-76.8% (active),-81.2% (active),-84.9% (active),-78.8% (active),-87.1% (active),-82.2% (active),-72.8% (active),-99.4% (active),-66.7% (active),-73.9% (active),-92.1% (active)
Cc1cc(Cl)nc(NCc2cc(Nc3ccnc4cc(Cl)ccc34)ccc2F)n1,52.3%,26.9%,77.2%,54.4%,61.2%,58.2%,69.5%,70.5%,64.2%,60.9%,11.7%,9.26% (active),83.3%,80.6%,48.9%,52.7%,56.5%,70.7%,10.4%,94.1%
Cn1cc(-c2csc(-c3cccc(F)c3)n2)c2cccnc21,-62.7% [100 µM] (active),2.45% [100 µM] (active),-39.1% [100 µM] (active),-50.1% [100 µM] (active),-30.7% [100 µM] (active),-40.5% [100 µM] (active),-51.9% [100 µM] (active),-74.9% [100 µM] (active),-37.6% [100 µM] (active),-77.2% [100 µM] (active),-43.3% [100 µM] (active),-71.7% [100 µM] (active),-29.4% [100 µM] (active),-62.8% [100 µM] (active),-36.4% [100 µM] (active),-42% [100 µM] (active),-86.1% [100 µM] (active),-67% [100 µM] (active),-54.3% [100 µM] (active),-57.8% [100 µM] (active)
O=C(c1ccccc1)N1N=C(c2ccccc2)CC1c1nnc2n(Cc3ccccc3)c(=O)c3c4c(sc3n12)CCCC4 (stereo not given),116%,116%,85.2%,111%,104%,99.3%,138%,92.1%,112%,111%,102%,101%,108%,101%,98.3%,97.9%,109%,112%,91.8%,106%
CCN(CC)CCN1C(=O)c2c(c(C)c3c(oc4cc(O)ccc43)c2C)C1=O,-89.2% (active),-58.5% (active),84.2%,-68.7% (active),79.4%,74.5%,103%,90.8%,97.7%,-79.3% (active),-58.9% (active),-37.2% (active),90.3%,9.88% (active),-87.9% (active),-75.1% (active),79%,86.2%,94%,63.1%
COc1cc(OC)cc(C2CC(=O)Nc3c2c(C)nn3-c2nc3ccccc3[nH]2)c1 (stereo not given),53.3%,9.41% (active),38.3%,16.5%,-0.824% (active),29.3%,-62.9% (active),18.4%,23.9%,11.8%,37.2%,23.5%,-3.14% (active),21.9%,16.8%,26.4%,-62% (active),-19.2% (active),1.34% (active),38.1%
C[n+]1cccc(CC(=O)NO)c1,109%,94.4%,104%,100%,106%,104%,113%,90.9%,67.7%,99.2%,112%,99.7%,92.6%,102%,87.6%,95.5%,96.4%,92.9%,98%,113%
N#Cc1c(-c2cccc(Cl)c2)cc(-c2cccc(F)c2)[nH]c1=O,98.6%,85.5%,99.9%,89.9%,88.7%,95.6%,91.2%,94.3%,102%,101%,90.2%,107%,85.8%,91.1%,86.7%,85.3%,89.4%,76.8%,89.6%,97.9%
C=CCn1c(C)nc2cc(Nc3nc(Cl)nc4ccccc34)ccc21,105%,74.8%,122%,89.9%,87.4%,89.9%,84.8%,97.4%,102%,110%,92.3%,98.8%,96.9%,107%,95.5%,82%,91.4%,93.1%,104%,107%
CCC1(C2CCCC2)NC(=O)NC1=O (stereo not given),101%,102%,97.5%,95.6%,97.2%,95.8%,111%,86.3%,105%,102%,92.3%,94.6%,93.9%,98.5%,106%,101%,101%,99.7%,79.7%,98.4%
COc1ccc2nc(NNC(=O)c3cnccn3)c3cccn3c2c1,1.09% (active),4.97% (active),-6.33% (active),5.83% (active),41.2%,9.31% (active),2.1% (active),-19.7% (active),-8.01% (active),-37.5% (active),-19.5% (active),10%,25.3%,6.9% (active),0.414% (active),16.5%,0.958% (active),-34.2% (active),-36.3% (active),11.7%
CCSC1=NC2C(N(CC)C(=O)N2CC)N1/N=C/C=C/c1ccccc1[N+](=O)[O-] (stereo not given),5.79% (active),10.4%,36.2%,-1.7% (active),41.5%,45.2%,8.87% (active),-26.3% (active),61.1%,6.53% (active),10.7%,3.47% (active),23.8%,22.1%,12.7%,22.9%,-38.6% (active),25.5%,14.3%,54.5%
